Screening data from PubChem.
TPT1 inhibitor = Candida albicans TPT1 enzyme inhibitors, primary screen, biochemical, fluorescence polarization | tRNA 2'-phosphotransferase TPT1 (Candida albicans SC5314) | recombinant caTPT1, FP RNA substrate dephosphorylation | 300,000 compounds, 0.81% hits | inhibition, % at 5 µM | AID 1962, 2009;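 active means inhibition above the mean of all tested compounds plus 3 SD, set per screening campaign, cut at about 24% in these data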;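 further: plate controls were DMSO alone for no effect and ferristatin control at 100 nM for full effect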
HNF4A DNA FP = change in binding of human HNF4A to DNA, primary screen, biochemical, fluorescence polarization, FITC-DNA | Hepatocyte nuclear factor 4-alpha (Homo sapiens), P41235 | 1 h | activity change, % at 10 µM | 360,000 compounds, 0.3% hits | AID 1224865, 2016; in the data active means activity change above about 30%, passing the limit was not always enough
Rpn11 inh = Rpn11 (PSMD14) deubiquitinase inhibitors, primary screen, biochemical, fluorescence polarization, uHTS. 26S proteasome non-ATPase regulatory subunit 14 (Homo sapiens), O00487. human 26S proteasome, Ub4-pepOG fluorescence polarization; 20S core pre-blocked with epoxomicin. AID 588493, 2011. 360,000 compounds, 0.59% hits. inhibition, % at 20 µM;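 active means inhibition at 20 µM, scaled to each plate's controls, above about 33%, limit read from the data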
Myeloid diff 2 = induction of myeloid progenitor differentiation, primary screen, cell-based, flow cytometry, MLPCN library | ER-HoxA9 myeloid progenitors, lysozyme-GFP differentiation | calls only at 10 µM | 360,000 compounds, 1% hits | AID 624256, 2012;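 active means normalized GFP-positive differentiation at or above the plate's own cutoff, the solvent-only control mean plus 3 SD; inconclusive means no clear call, values can overlap the other calls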;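 further: cells exposed to compound for four days before flow analysis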
TPT1 inh confirm = Candida albicans TPT1 inhibitors, confirmation, biochemical, fluorescence polarization, triplicate; shares compounds with TPT1 inhibitor; recombinant caTPT1, RNase T1 coupled; inhibition, % at 5 µM; 2,400 compounds, 74% hits; AID 2149, 2009;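 active means inhibition above the primary screen limit, the mean inhibition of all tested compounds plus 3 SD, cut at about 25% in these data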
RNase T1 inh = RNase T1 inhibitors, counter-screen for TPT1 inhibitor project, biochemical, fluorescence polarization; RNase T1 cleavage, 1536-well; shares compounds with TPT1 inhibitor; 2,400 compounds, 83% hits; inhibition, % at 5 µM;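 active means inhibition above the solvent-only control well mean plus 3 SD, limit set per screening run, cut at about 23% in these data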;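 further: plate controls were DMSO wells with enzyme for no effect and wells without RNase T1 for full effect; inhibitors block cleavage so intact labeled substrate keeps polarization high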
Target sequence (P00651 whole entry, looked up): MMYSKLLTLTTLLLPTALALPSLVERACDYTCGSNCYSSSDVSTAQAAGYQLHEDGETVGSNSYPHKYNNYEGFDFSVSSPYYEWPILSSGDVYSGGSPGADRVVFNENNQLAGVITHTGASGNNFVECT
Starred values were filed as active, the others as inactive; i = inactive; ? = inconclusive; / = not tested or not shown; + = active, no number. Rows were chosen to be rich in hits. Some 2.1% of all compounds tested hit in one or more screens of this group.

SMILES | TPT1 inhibitor | HNF4A DNA FP | Rpn11 inh | Myeloid diff 2 | TPT1 inh confirm | RNase T1 inh
Cc1nc2ccccc2c(=O)n1/N=C/c1cc(Br)ccc1O | 3 | 3 | -4 | i | / | /
O=C1Nc2ccccc2Oc2cc([N+](=O)[O-])cc(Oc3ccccc3)c21 | 27* | 17 | / | + | 46* | 59*
CSc1ccccc1C(=O)OCC(=O)Nc1c(C)n(C)n(-c2ccccc2)c1=O | / | -3 | -3 | i | / | /
COc1cc(-c2nnc(COC(=O)c3nn(CC(C)C)c(=O)c4ccccc34)o2)cc(OC)c1OC | -3 | 0 | -2 | i | / | /
O=C1c2c(-c3ccc(Br)cc3)noc2CCN1Cc1cn(-c2ccccc2)nn1 | / | 3 | / | i | / | /
COc1ccccc1N1C(=O)C2C(C(=O)c3ccccc3)=NN(c3ccc(Br)cc3)C2C1=O (configuration not stated) | 35* | 32 | 22 | i | 27* | 41*
COc1ccccc1NC(=O)c1ccc(N)cc1 | -5 | 2 | -6 | i | / | /
COc1ccc(-c2noc(N3CCC(C(=O)NC(C)c4ccccc4)CC3)n2)cc1 (configuration not stated) | 0 | -3 | 2 | i | / | /
CC(C)NC(=O)/C(C#N)=C/c1ccc(N(C)C)o1 | 158* | 170 | / | i | 177* | 167*
COc1cc(/C=N/NC(=O)CC#N)cc(Br)c1O | 27* | -2 | 18 | i | 16 | 19
CC(=O)NC(c1ccccc1)c1cc([N+](=O)[O-])c2cccnc2c1O (configuration not stated) | -1 | 4 | 38 | i | / | /
COc1ccc(N(CC(=O)NC2CCCCC2)C(=O)c2ccc(C)s2)c(OC)c1 | 1 | 0 | -2 | i | / | /
O/C(=C\c1ccc2ccccc2n1)c1ccncc1 | 53* | 23 | 22 | i | 81* | 90*
CCCN(CCC)C1=N/C(=C\c2ccco2)C(=O)N1c1ccccc1 | 26* | 2 | 12 | i | 15 | 22*
Cc1cc(/C=C(/C#N)c2nc3ccccc3[nH]2)c(C)n1-c1cc(C(=O)O)cc(C(=O)O)c1 | / | -33 | 20 | i | / | /
CC(C)(C)OC(=O)N/N=C/c1ccc(N2CCOCC2)s1 | 26* | 42* | / | i | 93* | 105*
N#CC(CCc1ccccc1[N+](=O)[O-])(CCc1ccccc1[N+](=O)[O-])C(N)=O | / | 3 | 0 | i | / | /
O=C(CCCCl)Oc1ccc2cc(-c3ccc4ccccc4n3)c(=O)oc2c1 | 49* | 18 | 33 | i | 35* | 42*
CC(=O)Nc1cccc(NC(=O)Nc2ccc(F)cc2F)c1 | 55* | 3 | 2 | i | 2 | 3
COC(=O)C1C2CC3c4[nH]c5cc(OC)ccc5c4CCN3CC2CC(O)C1OC (configuration not stated) | / | 8 | 8 | i | / | /
Cc1cc(C)cc(C(=O)NC(CC(N)=O)c2ccc(NC3CCCCCCCCCCC3)c([N+](=O)[O-])c2)c1 (configuration not stated) | 48* | -5 | 10 | i | 7 | 6
Cc1ccc(C(=O)NN2C(=O)/C(=C/c3cn(C)c4ccccc34)SC2=S)cc1 | 160* | 75 | -80 | i | 80* | 86*
